Experimental data published in PubChem BioAssay AID492962 (National Center for Advancing Translational Sciences (NCATS), 2010).
Active and inactive are the calls of the source. No rule for the calls is given here.

Experiment: Mouse Th1 T cell differentiation assay for inhibitors of ROR gamma transcriptional activity
Conditions: mouse naive CD4 T cells, Th1 IFN-g flow cytometry; activity: at 30 µM, active compounds read high unless noted; outcome: at 3 µM unless noted
Source text: NIH Molecular Libraries Probe Production Network [MLPCN] NIH Chemical Genomics Center [NCGC] MLPCN Grant: R03 DA026211-01 Assay Provider: Dan Littman, New York University Keywords: NIH Roadmap, MLPCN, MLI, MLSMR, qHTS, NCGC, qHTS, nuclear hormone receptor, retinoic acid-related orphan receptor, ROR gamma Assay Overview: The retinoic acid-related orphan receptor (ROR) gamma is a transcription factor that has a central role in the differentiation of Th17 cells, a subset of T helper cells that secrete the inflammatory cytokines IL-17a, IL-17f, and IL-22. Th17 cells have been implicated in graft versus host disease, autoimmune disease and asthma. ROR gamma is induced in naive T helper cells in the presence of TGF-beta combined with IL-6, IL-21, or IL-23, and thereafter directs the expression of the Th17 lineage cytokines. To confirm the selectivity of ROR gamma inhibitors, compounds with strong inhibitory activities on Th17 cells were tested in a mouse Th1 T cell differentiation assay. T cells differentiate into Th1 cells in the presence of IL-12 and IL-2. […] Th1 differentiation was tracked by the induction of interferon gamma (IFN-g) expression as measured by an anti-IFN-g antibody using flow cytometry.
Assay Protocol Summary: Cells from lymph nodes and spleens derived from six to eight week old IL17a-GFP mice (Biocytogen LLC) were used for T cell purification. B220- cells were isolated on an autoMACS Pro with bead depletion of B220+ cells (Miltenyi). Naive CD4+ T cell were further purified as TCRb+CD8- DAPI- CD19- CD4+CD25- CD62L+CD44low/Int by cell sorting on a FACSAria (BD). Cells were cultivated in an incubator at 37 C and 5% CO2 in RPMI 1640 medium (Invitrogen) supplemented with 10% (vol/vol) heat-inactivated FBS (Hyclone), penicillin-streptomycin, 2 mM glutamine and 0.1 mM nonessential amino acids. Cells were seeded on day 0 at a density of 0.4E5 cells per ml in 96-well plates coated with anti-CD3e (5 ug/ml) and anti-CD28 (10 ug/ml). Cells were cultured for 4~5 days in Th1 [IL-12 (10 ng/ml), IL-2 (100 U/ml), anti-IL-4] condition. […]

SMILES	activity	outcome
CC1CCCN(C(=O)CC(c2ccc3c(c2)OCO3)c2ccc3ccccc3c2O)C1 (stereo not drawn)	32.5% [at 25 µM, active compounds read high] (inactive)	
COc1cc(O)c(C(CC(=O)N2CCCC(C)C2)c2ccccc2OC)c(OC)c1 (stereo not drawn)	46.1% (inactive)	
COc1cc(O)c(C(CC(=O)N2CC(C)CC(C)C2)c2ccc3c(c2)OCO3)c(OC)c1 (stereo not drawn)		inactive
